Experimental data published in PubChem BioAssay AID720593 (Broad Institute, 2013).
Potency and affinity values are given separately. Active and inactive are the calls of the source.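 The calls were made as follows: active = falling viability curve whose half-maximal potency lies within twice the top valid tested dose; inconclusive = flat curve with moderate signal loss, or unreliable curve fit; inactive = the rest.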

Assay: ATP-based viability loss in HeLa cells – cell-based, CellTiter-Glo luminescence, dry powder, set 2, cytotoxicity control, dose response (AID 720593)

| SMILES | outcome |
| --- | --- |
| CC1CC(C)CN(S(=O)(=O)c2ccc(C(=O)Nc3nnc(C4=COCCO4)o3)cc2)C1 (centres undefined) | inactive |
| CC1CCN(S(=O)(=O)c2ccc(C(=O)Nc3nnc(C4=COCCO4)o3)cc2)CC1 | inactive |
| CC1CCN(S(=O)(=O)c2ccc(C(=O)Nc3nnc(-c4ccno4)o3)cc2)CC1 | inactive |
| Cc1ccc(S(=O)(=O)CCc2nnc(NC(=O)c3ccccc3)s2)cc1 | inactive |
| CC1CCN(S(=O)(=O)c2ccc(C(=O)Nc3nnc(-c4ccco4)o3)cc2)CC1 | inactive |
| O=C(Nc1nc(-c2ccncc2)cs1)c1ccco1 | inactive |
| CC(C)Cc1nnc(NC(=O)c2cccc(S(=O)(=O)N3CCOCC3)c2)s1 | inactive |
| CC1CCCN(S(=O)(=O)c2ccc(C(=O)Nc3nnc(C4=COCCO4)o3)cc2)C1 (centres undefined) | inactive |
| Cc1ccc(C(=O)Nc2nc(-c3ccccn3)cs2)cc1S(=O)(=O)N1CCOCC1 | inactive |
| Cc1c(C(=O)N(C)C)sc2nc(-c3ccccn3)[nH]c(=O)c12 | inactive |
| COC(=O)Cc1cc(=O)n(-c2nc3ccccc3[nH]2)[nH]1 | inactive |
| CC1CCN(S(=O)(=O)c2ccc(C(=O)Nc3nnc(-c4ccccn4)o3)cc2)CC1 | inactive |
| O=C(Nc1nnc(C2=COCCO2)o1)c1ccc(S(=O)(=O)N2CCCCC2)cc1 | inactive |
| O=C(CSc1ccc(-c2ccccn2)nn1)Nc1nccs1 | inactive |
| FC(F)(F)c1cc(-c2nn[nH]n2)cc(C(F)(F)F)c1 | inactive |
| CC1CCN(S(=O)(=O)c2ccc(C(=O)Nc3nnc(C4CC4)o3)cc2)CC1 | inactive |
| O=C(CSc1ccc(-c2ccccn2)nn1)N1CCCC1 | inactive |
| Cc1cccc(NC(=O)CSc2ccc(-c3ccccn3)nn2)c1C | inactive |
| Cc1ccc(C(=O)Nc2nc(-c3ccccc3)cs2)o1 | inactive |
| CC1CCN(S(=O)(=O)c2ccc(C(=O)Nc3nnc(-c4cccs4)o3)cc2)CC1 | inactive |
| COC(=O)c1ccc(NC(=O)CSc2ccc(-c3ccccn3)nn2)cc1 | inactive |
| CC1CCN(S(=O)(=O)c2ccc(C(=O)Nc3nnc(-c4ccccc4)o3)cc2)CC1 | inactive |
| O=C(CSc1ccc(-c2ccccn2)nn1)NC1CCCCC1 | inactive |
| Cc1nnc(NC(=O)c2ccc(S(=O)(=O)N3CCCCC3)cc2)o1 | inactive |
